For 16 compounds, inhibition results are on record in PubChem BioAssay.

As a reminder, the inhibition is the change of the read-out against control, counted positive when it falls.

Assay [1] deals with Nuclear receptor coactivator 3 (Homo sapiens) (UniProt Q9Y6Q9). The assay can be described thus: NCOA3 GAL4-fusion reporter inhibition – cell-based, luminescence, quadruplicate, confirmation (AID 588792;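 active means mean inhibition over 43.08%, the solvent-only control mean plus 3 SD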;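 further: 0% = DMSO treated cells and 100% = gossypol at 36 µM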). The conditions noted are these: HEK293 GAL4-SRC3 luciferase reporter, at 3.6 µM, hits give high values. For orientation: Reporter assays use an easily measured gene product as a stand-in for the process of interest.
Sequence of Nuclear receptor coactivator 3 (Homo sapiens) (Q9Y6Q9 whole entry, looked up, the tested form may be a part): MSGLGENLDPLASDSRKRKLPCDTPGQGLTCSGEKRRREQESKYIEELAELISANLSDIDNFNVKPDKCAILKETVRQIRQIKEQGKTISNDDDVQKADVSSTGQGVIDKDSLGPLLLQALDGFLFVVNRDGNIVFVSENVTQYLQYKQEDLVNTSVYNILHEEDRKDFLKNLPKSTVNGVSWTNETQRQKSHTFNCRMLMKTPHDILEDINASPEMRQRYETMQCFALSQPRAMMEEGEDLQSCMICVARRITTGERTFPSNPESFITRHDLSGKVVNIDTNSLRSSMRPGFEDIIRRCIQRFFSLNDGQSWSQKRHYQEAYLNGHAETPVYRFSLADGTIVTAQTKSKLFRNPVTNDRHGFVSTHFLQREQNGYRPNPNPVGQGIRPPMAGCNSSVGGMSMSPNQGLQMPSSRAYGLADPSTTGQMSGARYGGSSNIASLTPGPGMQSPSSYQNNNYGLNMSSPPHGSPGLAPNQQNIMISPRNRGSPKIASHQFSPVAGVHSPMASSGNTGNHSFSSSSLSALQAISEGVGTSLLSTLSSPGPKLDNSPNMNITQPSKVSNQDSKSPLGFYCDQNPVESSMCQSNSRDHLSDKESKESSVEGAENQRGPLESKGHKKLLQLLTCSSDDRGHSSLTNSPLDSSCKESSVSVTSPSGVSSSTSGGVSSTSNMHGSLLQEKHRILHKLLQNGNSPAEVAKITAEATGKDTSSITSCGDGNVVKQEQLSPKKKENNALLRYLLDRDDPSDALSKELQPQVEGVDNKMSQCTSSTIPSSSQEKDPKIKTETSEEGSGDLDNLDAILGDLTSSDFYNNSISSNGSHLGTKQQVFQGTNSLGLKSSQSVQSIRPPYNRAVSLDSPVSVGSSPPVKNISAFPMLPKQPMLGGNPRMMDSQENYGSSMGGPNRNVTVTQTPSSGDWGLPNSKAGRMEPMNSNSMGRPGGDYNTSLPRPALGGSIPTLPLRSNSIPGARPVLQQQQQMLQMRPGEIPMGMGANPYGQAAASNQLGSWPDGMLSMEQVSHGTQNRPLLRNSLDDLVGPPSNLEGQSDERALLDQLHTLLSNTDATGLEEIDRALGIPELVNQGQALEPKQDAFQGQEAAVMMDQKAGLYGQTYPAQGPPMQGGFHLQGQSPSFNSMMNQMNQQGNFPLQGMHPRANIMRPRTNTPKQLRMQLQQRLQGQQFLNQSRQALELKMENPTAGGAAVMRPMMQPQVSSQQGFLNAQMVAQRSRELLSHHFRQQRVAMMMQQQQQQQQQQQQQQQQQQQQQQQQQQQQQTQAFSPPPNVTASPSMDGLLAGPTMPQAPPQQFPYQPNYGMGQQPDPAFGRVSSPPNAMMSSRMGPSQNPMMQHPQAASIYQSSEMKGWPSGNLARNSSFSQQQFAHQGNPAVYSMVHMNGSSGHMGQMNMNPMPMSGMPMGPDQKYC

In assay [2] the test system is transactivating tegument protein VP16 (Human herpesvirus 1), Gal4-VP16 luciferase reporter. In words: repression of VP16-driven luciferase reporter – cell-based, luminescence, high throughput, counter-screen for SRC3 inhibitor project (AID 588794; in the data active means inhibition above about 30%). The conditions noted are these: mammalian cells, at 3.6 µM, hits give high values.
Assay [3] concerns the target Nuclear receptor coactivator 1 (Homo sapiens) (UniProt Q15788). The assay can be described thus: NCOA1 GAL4-fusion reporter inhibition – cell-based, luminescence, quadruplicate, confirmation (AID 588820).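 Further: 0% = DMSO wells and 100% = gossypol 36 µM treated wells.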 The conditions noted are these: HEK293 GAL4-SRC1 luciferase reporter, at 3.6 µM, hits give high values.
Assay [4] can be described thus: repression of VP16-driven luciferase reporter – cell-based, luminescence, high throughput, counter-screen for SRC1 inhibitor project (AID 588824; in the data active means inhibition above about 25%). The conditions noted are these: cell-based VP16 transactivation luciferase luminescence; at 3.6 µM; hits give high values.
Assay [5] is described as follows: StAR promoter reporter inhibitors, counter-screen for LRH-1 inverse agonist project, cell-based, luminescence, high throughput (AID 651611; in the data active means inhibition above about 28%). The conditions noted are these: StAR promoter luciferase reporter counterscreen, at 3.6 µM, hits give high values. A general note: Counterscreens check selectivity or assay interference.
The target of assay [6] is Nuclear receptor subfamily 5 group A member 2 (Homo sapiens) (UniProt O00482). In words: NR5A2 activity suppression in reporter cells – cell-based, luminescence, confirmation (AID 651613; in the data active means inhibition above about 42%;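 further: HEK293T cells co-transfected with LRH-1 and StAR promoter luciferase reporter; 0% = vehicle wells and 100% = parental cells lacking receptor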). The conditions noted are these: cell-based LRH-1 luciferase reporter, inverse agonism; at 3.6 µM; hits give high values.
Sequence of Nuclear receptor subfamily 5 group A member 2 (Homo sapiens) (O00482 whole entry, looked up): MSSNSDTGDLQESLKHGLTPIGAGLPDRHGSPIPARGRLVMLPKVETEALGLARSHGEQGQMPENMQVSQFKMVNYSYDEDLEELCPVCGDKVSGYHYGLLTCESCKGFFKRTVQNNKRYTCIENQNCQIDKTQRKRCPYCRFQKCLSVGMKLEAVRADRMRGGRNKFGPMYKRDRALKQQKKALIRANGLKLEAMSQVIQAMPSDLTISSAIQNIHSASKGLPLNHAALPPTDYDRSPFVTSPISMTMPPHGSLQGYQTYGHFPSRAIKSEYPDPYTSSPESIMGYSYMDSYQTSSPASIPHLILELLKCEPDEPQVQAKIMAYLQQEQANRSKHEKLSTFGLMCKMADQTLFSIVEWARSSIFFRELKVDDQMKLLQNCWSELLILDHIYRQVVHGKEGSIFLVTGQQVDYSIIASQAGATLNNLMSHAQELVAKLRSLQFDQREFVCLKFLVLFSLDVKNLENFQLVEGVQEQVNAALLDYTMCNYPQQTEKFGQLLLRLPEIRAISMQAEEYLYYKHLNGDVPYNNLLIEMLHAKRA
For assay [7], the target named is Steroidogenic factor 1 (Homo sapiens) (UniProt Q13285). In words: inverse agonism at SF1 nuclear receptor – cell-based, luminescence, high throughput, counter-screen for LRH-1 inverse agonist project (AID 651614; in the data active means inhibition above about 44%;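 further: cells cotransfected with StAR promoter reporter and SF1 expression vector; 0% = vehicle on cells with receptor and 100% = vehicle on cells lacking receptor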). The conditions noted are these: cell-based SF1 luciferase reporter, at 3.6 µM, hits give high values.
Sequence of Steroidogenic factor 1 (Homo sapiens) (Q13285 whole entry, looked up, the tested form may be a part): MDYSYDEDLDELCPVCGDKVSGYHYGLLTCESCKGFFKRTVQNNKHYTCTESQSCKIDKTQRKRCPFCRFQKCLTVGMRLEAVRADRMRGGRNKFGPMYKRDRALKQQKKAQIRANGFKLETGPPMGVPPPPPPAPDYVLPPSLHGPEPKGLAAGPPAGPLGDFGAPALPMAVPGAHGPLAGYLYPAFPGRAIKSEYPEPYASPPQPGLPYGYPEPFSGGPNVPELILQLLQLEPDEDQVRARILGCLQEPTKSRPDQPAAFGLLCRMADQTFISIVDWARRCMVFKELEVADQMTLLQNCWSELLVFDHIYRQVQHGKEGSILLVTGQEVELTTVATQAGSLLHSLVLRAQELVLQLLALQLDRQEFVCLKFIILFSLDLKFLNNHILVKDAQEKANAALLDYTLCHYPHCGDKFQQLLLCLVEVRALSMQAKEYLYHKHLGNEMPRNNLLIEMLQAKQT
The nature of assay [8]: compounds suppressing VP16-driven luciferase signal – cell-based, luminescence, high throughput, counter-screen for LRH-1 inverse agonist project (AID 651615; in the data active means inhibition above about 33%). The conditions noted are these: Gal4-VP16 luciferase reporter cells, at 3.6 µM, hits give high values.

Molecules are shown by their SMILES. The source made the active and inactive calls.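 How the source made its calls, unless noted: active means mean inhibition above 46.68%, the untreated control wells mean plus 3 SD; inactive means the rest.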

Sequence of Nuclear receptor coactivator 1 (Homo sapiens) (Q15788 whole entry, looked up, the tested form may be a part): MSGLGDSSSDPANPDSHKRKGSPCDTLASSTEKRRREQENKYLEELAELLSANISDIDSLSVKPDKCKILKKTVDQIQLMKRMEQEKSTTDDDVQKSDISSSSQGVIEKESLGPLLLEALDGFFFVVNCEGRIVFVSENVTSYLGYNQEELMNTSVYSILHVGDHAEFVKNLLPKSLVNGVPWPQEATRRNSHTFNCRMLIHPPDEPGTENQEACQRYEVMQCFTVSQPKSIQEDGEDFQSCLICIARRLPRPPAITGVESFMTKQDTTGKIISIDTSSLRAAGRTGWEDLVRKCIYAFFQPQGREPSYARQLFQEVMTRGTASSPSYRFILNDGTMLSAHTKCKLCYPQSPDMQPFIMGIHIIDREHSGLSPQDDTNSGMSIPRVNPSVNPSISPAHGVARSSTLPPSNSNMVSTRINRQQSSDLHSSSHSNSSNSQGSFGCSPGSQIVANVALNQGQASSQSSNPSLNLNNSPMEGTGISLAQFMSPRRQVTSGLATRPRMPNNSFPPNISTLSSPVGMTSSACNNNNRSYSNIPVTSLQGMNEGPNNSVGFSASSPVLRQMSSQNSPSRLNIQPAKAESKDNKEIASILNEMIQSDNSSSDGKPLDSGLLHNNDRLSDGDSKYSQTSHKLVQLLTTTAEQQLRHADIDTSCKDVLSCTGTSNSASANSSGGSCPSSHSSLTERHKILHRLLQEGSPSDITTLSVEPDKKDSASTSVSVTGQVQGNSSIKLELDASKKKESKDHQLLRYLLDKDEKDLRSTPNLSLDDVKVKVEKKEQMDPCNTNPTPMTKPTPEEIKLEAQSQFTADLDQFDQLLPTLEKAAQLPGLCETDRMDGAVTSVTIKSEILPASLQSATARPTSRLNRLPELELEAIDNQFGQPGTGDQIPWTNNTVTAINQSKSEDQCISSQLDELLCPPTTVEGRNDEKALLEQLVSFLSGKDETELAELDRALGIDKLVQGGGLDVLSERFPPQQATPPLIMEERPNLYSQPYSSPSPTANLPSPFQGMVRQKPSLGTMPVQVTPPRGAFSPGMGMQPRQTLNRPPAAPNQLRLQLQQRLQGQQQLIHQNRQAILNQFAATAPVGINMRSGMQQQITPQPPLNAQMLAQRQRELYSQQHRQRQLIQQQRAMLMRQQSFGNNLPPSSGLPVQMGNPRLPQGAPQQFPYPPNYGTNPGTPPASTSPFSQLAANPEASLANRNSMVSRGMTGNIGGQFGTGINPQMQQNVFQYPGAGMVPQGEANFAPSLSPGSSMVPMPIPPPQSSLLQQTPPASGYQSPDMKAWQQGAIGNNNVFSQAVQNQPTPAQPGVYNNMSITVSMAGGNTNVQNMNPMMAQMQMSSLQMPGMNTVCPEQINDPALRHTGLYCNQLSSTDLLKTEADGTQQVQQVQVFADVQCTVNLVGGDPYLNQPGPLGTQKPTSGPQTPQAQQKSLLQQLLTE

Take `NC1=C(Br)C(=O)c2ncccc2C1=O`: the inhibition in assay [1] was 72.1% (active); in assay [2] it was 60.8% (active); in assay [3] it was 49.1% (active); in assay [4], 54.8% (active); in assay [5], 70.9% (active); in assay [6], 92.9% (active). For the same compound, the inhibition in assay [7] was 84.3% (active); in assay [8] it was 79.3% (active).
With `CCCCCCCn1c2c(c(=N)c3ccccc31)CCC2`, the inhibition in assay [1] is 71.2% (active); in assay [2], 79.5% (active); in assay [3] it was 61.5% (active); in assay [4] it was 79.1% (active); in assay [5], 70.8% (active); in assay [6] it was 111% (active). The figures for the inhibition in assay [7] and in assay [8] were 91.2% (active) and 94.7% (active), respectively.
As to `COc1ccccc1-n1cc([C@@H]2C[C@H]3CN(c4ccccc4)C(=O)[C@]34CCCN24)cn1`, the inhibition was 53.1% (active) in assay [1]; 38% (active) in assay [2]; 26.6% (inactive) in assay [3]; 47.4% (active) in assay [4]; 36.2% (active) in assay [5]; 57.8% (active) in assay [6]. Moreover, the inhibition was 19.5% (inactive) in assay [7] and 69.6% (active) in assay [8].
For the compound `Brc1ccc2c(c1)CN1CCCC1=N2`, the inhibition in assay [1] was 15.1% (inactive); in assay [2], 31.6% (active); in assay [3] it was 9.34% (inactive); in assay [4], 28% (active); in assay [5], 30.9% (active); in assay [6], 42.2% (active). The values for the inhibition in assay [7] and in assay [8] were 30.6% (inactive) and 42.4% (active), respectively.
As for `Nc1ccc(S(=O)(=O)NNC(=O)C(=O)NNc2ccccc2)cc1`, the inhibition in assay [1] is 12.2% (inactive); in assay [2] it was 8.16% (inactive); in assay [3], -15.5% (inactive); in assay [4], 18.5% (inactive); in assay [5], 5.29% (inactive); in assay [6] it was 18.9% (inactive). Also, the inhibition in assay [7] was 17.6% (inactive); in assay [8], 39.2% (active).
Regarding `O=C1C(Nc2ccc(O)cc2)=C/C(=N/S(=O)(=O)c2cccs2)c2ccccc21`, the inhibition in assay [1] was 85.2% (active); in assay [2] it was 72% (active); in assay [3], 29.5% (inactive); in assay [4] it was 68% (active); in assay [5], 79.7% (active); in assay [6], 101% (active). Besides, the values for the inhibition in assay [7] and in assay [8] were 87.6% (active) and 95.2% (active), respectively.
With `COc1ccccc1N1CCN(Cc2cc(Br)c(O)c3ncccc23)CC1`, the inhibition in assay [1] is 21.4% (inactive); in assay [2], 3.52% (inactive); in assay [3], -1.06% (inactive); in assay [4], -1.42% (inactive); in assay [5], 23.9% (inactive); in assay [6] it was 23.9% (inactive). For the same compound, the inhibition in assay [7] was 42.8% (active); in assay [8] it was 21.7% (inactive).
Regarding `COC(=O)c1cc(O)cc(OC)c1Oc1cc(C)cc(O)c1C(=O)O`, the inhibition in assay [1] was 13.8% (inactive); in assay [2] it was 62.9% (active); in assay [3], 54.2% (active); in assay [4], 60.2% (active); in assay [5], 56.5% (active); in assay [6], 73% (active). For the same compound, the inhibition was 66.9% (active) in assay [7] and 65.5% (active) in assay [8].
In the case of `CCCCCCCCCn1c2c(c(=N)c3c1CCC3)CCCC2`, the inhibition is 87.2% (active) in assay [1]; 90.4% (active) in assay [2]; 65.6% (active) in assay [3]; 85.3% (active) in assay [4]; 83.7% (active) in assay [5]; 111% (active) in assay [6]. Also, the values for the inhibition in assay [7] and in assay [8] were 95.6% (active) and 94.6% (active), respectively.
`O=C(O)CSCC(=O)Nc1ccc(C2CCCCC2)cc1`: the inhibition is 72% (active) in assay [1]; 62.4% (active) in assay [2]; 64.2% (active) in assay [3]; 63.7% (active) in assay [4]; 71.4% (active) in assay [5]; 78.8% (active) in assay [6]. Moreover, the inhibition in assay [7] is 64.5% (active); in assay [8] it was 63.6% (active).
`Cc1ccccc1CN1CC2=C(CCN(Cc3ccccc3)C2=O)N2CCN=C12`: the inhibition in assay [1] was 47.9% (active); in assay [2], 70.7% (active); in assay [3], 53.7% (active); in assay [4], 66.9% (active); in assay [5], 76.9% (active); in assay [6] it was 96.3% (active). The inhibition in assay [7] is 88.7% (active); in assay [8], 77.8% (active).
As to `Nc1ncn([C@@H]2O[C@H](CO)[C@@H](O)[C@H]2O)c(=O)n1`, the inhibition in assay [1] was 76.7% (active); in assay [2], 57.1% (active); in assay [3] it was -17.7% (inactive); in assay [4], 45.7% (active); in assay [5], 69.6% (active); in assay [6], 90.2% (active). The inhibition is 82.3% (active) in assay [7] and 80.9% (active) in assay [8].
As to `COc1ccc(-n2cc(-c3ccc(C)cc3)[n+]3c2SCC3)cc1`, the inhibition in assay [1] is 30.8% (inactive); in assay [2], 55.1% (active); in assay [3] it was 22.8% (inactive); in assay [4], 51% (active); in assay [5], 40.9% (active); in assay [6] it was 83.5% (active). Also, the inhibition is 75.1% (active) in assay [7] and 74.9% (active) in assay [8].
As for `CC(C)(C)c1ccc(/C=N/Nc2ccc(C(=O)O)cc2)cc1`, the inhibition was 28.4% (inactive) in assay [1]; 32.6% (active) in assay [2]; 13.3% (inactive) in assay [3]; 13.9% (inactive) in assay [4]; -5.93% (inactive) in assay [5]; -189% (inactive) in assay [6]. Further, the inhibition in assay [7] was -79.9% (inactive); in assay [8], -20.1% (inactive).
Consider `CC[C@H]1CN2CCc3cc(OC)c(OC)cc3C2C[C@@H]1C[C@H]1NCCc2cc(OC)c(OC)cc21` (stereo partly drawn), for which the inhibition in assay [1] is 97.5% (active); in assay [2] it was 96% (active); in assay [3], 91.5% (active); in assay [4] it was 94.6% (active); in assay [5], 95.7% (active); in assay [6] it was 110% (active). Moreover, the figures for the inhibition in assay [7] and in assay [8] were 98% (active) and 97.2% (active), respectively.
As for `CC1(C)CC(N2CCCCC2)=CC(=[N+]2CCCCC2)C1`, the inhibition in assay [1] was 21.5% (inactive); in assay [2] it was 44.1% (active); in assay [3], 14.8% (inactive); in assay [4], 39.7% (active); in assay [5], 30.1% (active); in assay [6] it was 80% (active). Further, the inhibition is 69.1% (active) in assay [7] and 67.3% (active) in assay [8].
